Experimental findings from publication PMC8384837, “Expanding the binding specificity for RNA recognition by a PUF domain” are described below.

In this assay the target is PUM1 PUF domain R5-MRG (Homo sapiens, UniProt Q14671 828-1176, C1007M;Q1011G). The assay is described as follows: yeast three-hybrid, YBZ-1, SC-Leu-His + 0.5 mM 3-AT, 4 days. Conditions: tags: N-Gal4 AD-HA kept; label: inside an RPR1-promoter hybrid RNA with tandem MS2 sites; ssRNA. The gist of the method:
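The interaction score is the log change in how often each variant appears, from input to selection. Frequencies came from PCR-amplified, Illumina-sequenced repeat regions of Pumilio-1 PUF domain libraries grown in strain YBZ-1 (LexA–MS2 coat fusion, HIS3 reporter) alongside matching RNA elements. Input plates were SC-Leu and selection plates were SC-Leu-His + 0.5 mM 3-AT, each for four days, and the log2 calculation used a pseudocount of 1 where a variant was absent.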
On to “GGCUAGAACUAGUGGAUCCCCCGGCGCCCGGCGGCUCGAGCCCGGGUAAGUGUCAAUAGUCUGCAUGCCGCCGGGCGCCAUGCCUGCAGGUCGACUCUAGAAAACAUG”, for which the binding signal is 0.97 log2 enrichment (interaction score).
“GGCUAGAACUAGUGGAUCCCCCGGCGCCCGGCGGCUCGAGCCCGGGUAAGUGUUAAUAGUCUGCAUGCCGCCGGGCGCCAUGCCUGCAGGUCGACUCUAGAAAACAUG”: the binding signal is 3.12 log2 enrichment (interaction score).
As to “GGCUAGAACUAGUGGAUCCCCCGGCGCCCGGCGGCUCGAGCCCGGGUAAGUGUAAAUAGUCUGCAUGCCGCCGGGCGCCAUGCCUGCAGGUCGACUCUAGAAAACAUG”, the binding signal was 0.66 log2 enrichment (interaction score).
